The text below walks through data of PubChem BioAssay AID430 (Sanford-Burnham Center for Chemical Genomics, 2006).

About 1,100 (1.7%) of roughly 63,000 compounds were called active. Cut-off read from the data, not from the text of the source: active = cytotoxicity above about 50%; inactive = the rest. For the sample, actives were picked, then their nearest neighbours and some compounds at random. Potency and affinity values are given separately.

A short description of the assay: HPDE-C7 pancreatic duct cell viability loss – fluorescence, HTS (AID 430).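 Note: cells exposed to compound for 48 hours before viability readout; 0% = vehicle and 100% = reference cytotoxic drug.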 As to conditions: HPDE-C7 pancreatic duct cells viability, at 10 µM, hits give high values.
On to `CCCn1c(C)cc(=O)c2cc(NC(=O)c3ccccn3)ccc21`, for which the cytotoxicity was 16.1% (inactive).
For `O=C(NCCCO)c1nc2ccccc2s1`, the cytotoxicity is 5.3% (inactive).
In the case of `CN1CCN(c2nc(-c3ccccc3)nc3c2oc2ccccc23)CC1` it was -10% (inactive); in that of `C=CCn1c(SCC(=O)NC(=O)NCc2ccco2)nc2sc(C)c(C)c2c1=O`, -0.5% (inactive).
In the case of `CCOc1ccc(NS(=O)(=O)c2ccc3[nH]c(=O)oc3c2)cc1` it was -0.3% (inactive); in that of `COc1ccc(C2CC(=O)C3=C(C2)NC(C)=C(C#N)C3c2ccc(N(C)C)cc2)cc1` (centres undefined), -4.4% (inactive).
On to `CCn1c(=O)cc(SCC(=O)NCc2ccco2)c2ccccc21`, for which the cytotoxicity is 62.1% (active).
In the case of `COc1cc(OC)c(C(=O)COc2ncnc3ccccc23)c(OC)c1` it was -5.8% (inactive).
On to `CCC1Oc2ccccc2N(CC(=O)NCCC2=CCCCC2)C1=O` (centres undefined), for which the cytotoxicity is 0.8% (inactive).
Consider `COc1cccc(OCCn2c(C)c(/C=N/n3cnnc3)c3ccccc32)c1`, for which the cytotoxicity is 75.8% (active).
For `COCCNC(=O)c1ccccc1NC(=O)c1ccc(OC)c(OC)c1`, the cytotoxicity is -2.2% (inactive).
For `CCOC(=O)C(C)Oc1cccc2c(=O)n(CC(=O)NCc3ccco3)ccc12` (centres undefined), the cytotoxicity is 65.7% (active).
With `Cc1noc(C)c1CSc1ncnc2ccccc12` the figure was 4.7% (inactive).
With `COCc1nnc(NC(=O)c2ccc(S(=O)(=O)N(C)C3CCCCC3)cc2)o1` the figure was 47.9% (inactive); with `Cc1cc(-c2ccccc2C(=O)O)on1`, -13.2% (inactive); with `CC(=O)Nc1ccc(-c2cn3ccsc3n2)cc1`, 10.2% (inactive).
Turning to `CC1(C)Cc2c(sc3c2c(=N)n(Cc2ccco2)c(=O)n3CC(=O)Nc2ccc(Cl)cc2)CO1`, the cytotoxicity is 51.5% (active).
On to `CCOC(=O)CSC1=NC(=O)CS1`, for which the cytotoxicity was -7% (inactive).
With `COc1ccc(OC)c(C2=Nn3c(nnc3-c3cc(OC)c(OC)c(OC)c3)SC2)c1` the figure was 4.4% (inactive); with `O=C1C(Cl)=C(NCCCN2CCOCC2)C(=O)N1CCc1ccccc1`, 1.4% (inactive); with `CCOC(=O)N1CCN(c2c(-c3ccccc3)c3cc(Cl)ccc3[nH]c2=O)CC1`, 7.4% (inactive).
In the case of `CCc1nnc(NC(=O)c2ccc(S(=O)(=O)N(CC(C)C)CC(C)C)cc2)o1` it was 48.8% (inactive); in that of `CC12CN3CC(C)(CN(C1)C3c1cc3ccccc3[nH]1)C2=O` (centres undefined), 14.8% (inactive); in that of `COc1ccccc1CNC(=O)c1cc2c(=O)n(C)c3ccccc3c2n1C`, 15.2% (inactive).
In the case of `COc1ccc(C2=NOC(C(=O)NCc3ccco3)C2)cc1OC` (centres undefined) it was 38.7% (inactive); in that of `CCc1nnc(NC(=O)c2ccc(S(=O)(=O)N(CCOC)CCOC)cc2)o1`, -20.2% (inactive).
In the case of `O=S(=O)(Nc1ccc2c(c1)nc1n2CCN(Cc2ccccc2)C1)c1ccccc1`, the cytotoxicity is 2.6% (inactive).
For `CC1(C)OC(=O)N(c2ccccn2)C1(C)O` (centres undefined), the cytotoxicity is 2.3% (inactive).
In the case of `COC(=O)c1sc(N)c(C(=O)OC)c1COC(=O)c1c(C)noc1C` it was 64.9% (active); in that of `COc1cc(C2c3c(-c4cc(C)cc(C)c4O)n[nH]c3C(=O)N2CCCO)cc(OC)c1OC` (centres undefined), 0.6% (inactive).
Turning to `CCOC(=O)c1oc2cc(O)c(CC)cc2c(=O)c1-c1ccc2c(c1)OCCO2`, the cytotoxicity is 0.2% (inactive).
In the case of `COC(=O)CS(=O)(=O)c1nnc([C@H](Cc2ccccc2)NC(=O)OC(C)(C)C)o1` it was -7.1% (inactive); in that of `N#CC1=C(N)S[C@H](C(=O)C23CC4CC(CC(C4)C2)C3)[C@H]1c1ccncc1`, -14.7% (inactive).
In the case of `C=CCN(CC=C)c1nc2ccccc2nc1C(C#N)C(=O)OCCOC` (centres undefined) it was 1.9% (inactive); in that of `CCOC(=O)Cn1c(=O)n(Cc2ccco2)c(=O)c2ccc(C(=O)NCCc3ccccc3)cc21`, 7.2% (inactive); in that of `Cc1ccccc1S(=O)(=O)Cc1ccc(C(=O)N2CCN(c3ccc(F)cc3)CC2)o1`, -10% (inactive).
With `CC(=O)Nc1nc2ccc(Br)cc2s1` the figure was -11.8% (inactive).
For the compound `CCOc1ccc(C2=Nn3c(nnc3-c3ccccc3OC)SC2)cc1`, the cytotoxicity was 63.4% (active).
In the case of `CCOc1ccccc1N1CCN(Cc2cccc(OC)c2OC)CC1` it was -10.5% (inactive); in that of `Nn1c(-c2cccs2)nc2sc3c(c2c1=O)CCCC3`, -1.4% (inactive).
In the case of `Cc1nc2ccc(F)cc2cc1C(=O)NCC1CCCO1` (centres undefined), the cytotoxicity was 14.8% (inactive).
With `O=C1c2ccccc2NC(c2ccc(F)cc2)N1Cc1ccco1` (centres undefined) the figure was 1.1% (inactive); with `O=C1CC(c2ccco2)CC2=C1C1c3ccccc3C(=O)N1c1ccccc1N2` (centres undefined), 64.9% (active); with `COc1ccc(-c2noc(CCC(=O)N3CCN(c4cc(C)ccc4C)CC3)n2)cc1`, 11.6% (inactive).
With `Nc1nnnn1/N=C/c1cccc(Oc2ccccc2)c1` the figure was -9.6% (inactive); with `c1ccc(CNc2nc3ccccc3[nH]2)cc1`, -11.8% (inactive); with `CCn1c(COc2cccc(C)c2)nnc1SCC(=O)N1CCCC1`, -3.1% (inactive).
With `Cc1c(NC(=O)Nc2ccc(Cl)cc2)c(=O)n(-c2ccccc2)n1C` the figure was -19.8% (inactive); with `CCCN(S(=O)(=O)c1ccc(OCC)cc1)S(=O)(=O)c1cccs1`, -20.2% (inactive).
As to `CCCCCCc1cc2cc(C(=O)NC)c(=N)oc2cc1O`, the cytotoxicity is 19.4% (inactive).
In the case of `Cc1nnc(SCc2ccc(Cl)cc2)n1CC1CCCO1` (centres undefined) it was 2.4% (inactive); in that of `CC(C)[C@H](NC(=O)OC(C)(C)C)c1nnc(S(=O)(=O)Cc2c(F)cccc2Cl)o1`, -7.3% (inactive).
For the compound `CCn1c2ccccc2c2nnc(SCC(=O)NC(C(=O)OC)C(C)C)nc21` (centres undefined), the cytotoxicity was 0.5% (inactive).
In the case of `CC(=O)N1CCc2cc(S(=O)(=O)NCCN3CCC(C)CC3)ccc21` it was 2.7% (inactive); in that of `Clc1ccccc1-c1nnn(Cc2ccc(-c3nn[nH]n3)cc2)n1`, -10.8% (inactive); in that of `CCOc1ccc(-c2ncncc2-c2ccc(OC)cc2)c(O)c1`, -11.9% (inactive).
With `N=c1c2c(n(Cc3ccc(Cl)c(Cl)c3)c3c1CCC3)CCCC2` the figure was 63.8% (active); with `c1ccc2c(c1)Cn1nnnc1-2`, 1.3% (inactive).
On to `CCN=C1SC(C(=O)NCCc2ccccc2)CC(=O)N1CC` (centres undefined), for which the cytotoxicity was 5.8% (inactive).
Consider `COc1ccc(-c2cnc(SCC(=O)Nc3cc(C)on3)n2Cc2ccco2)cc1`, for which the cytotoxicity is -8.9% (inactive).
On to `Cc1onc(-c2ccccc2)c1C(=O)NCc1cccnc1`, for which the cytotoxicity was 4.9% (inactive).
In the case of `COc1cccc(C2=NOC(C(=O)NCc3ccc(F)cc3)C2)c1` (centres undefined) it was 60.3% (active); in that of `Nc1ccc(N2CCCCC2)cc1N1CCCCC1`, 37% (inactive); in that of `Cc1cccc(Nc2nc(NC(C)C)nc(Oc3ccc(=O)n(C)n3)n2)c1`, -11.3% (inactive).
For `COc1ccccc1-c1nn2c(-c3ccccc3Cl)nnc2s1`, the cytotoxicity was -14.1% (inactive).
In the case of `O=C(Cn1nc(-c2ccccc2)c2ccccc2c1=O)NCCN1CCOCC1` it was -11.2% (inactive).
With `Nn1c(SCC(=O)NCc2ccccc2)nnc1C1CC1` the figure was 6.6% (inactive); with `CCCCCCN=CC1=C(O)C(C(=O)OC)C(C)(C)CC1=O` (centres undefined), 20.5% (inactive); with `CCCCCOC(=O)c1ccc(NC(=O)c2ccco2)cc1`, 65.9% (active).
Turning to `COC(=O)c1ccc(Cl)c(NS(=O)(=O)c2ccc3c(c2)OCCO3)c1`, the cytotoxicity is 55.7% (active).
In the case of `CC(C)OC(=O)c1cn(-c2ccccc2)nc1-c1ccco1` it was 4.8% (inactive).
In the case of `CC1=C(C(=O)NC(C)c2ccc3c(c2)OCCO3)C2(CCC(C)CC2)OC1=O` (centres undefined) it was 10.7% (inactive); in that of `CC(Oc1ccc(Cl)cc1Cl)C(=O)NCCCn1ccnc1` (centres undefined), -1.6% (inactive).
With `O=C(NC1CCCCC1)NC1CCN(S(=O)(=O)c2ccc3c(c2)OCCO3)CC1` the figure was -1.5% (inactive); with `CC1CCCN(S(=O)(=O)c2ccc(S(=O)(=O)N3CCCN(Cc4ccccc4)C3)cc2)C1` (centres undefined), 3.7% (inactive); with `CC(C)(C)c1cc(CN2CCN(CCO)CC2)cc(C(C)(C)C)c1O`, -9.7% (inactive).
`O=C(NC1CCCCC1)c1ccc(S(=O)(=O)NCc2ccco2)cc1`: the cytotoxicity was -1.9% (inactive).
With `Cc1ccc(C)c(Cn2c(=O)n(CCCC(=O)NCc3ccco3)c(=O)c3ccccc32)c1` the figure was 60.2% (active).
With `Cc1c(C(=O)OC2CCC(C)CC2)[nH]c2c1C(=O)CCC2` (centres undefined) the figure was -8.8% (inactive).
In the case of `Cc1cc(-n2c(SCCC#N)nnc2-c2cccnc2)ccc1Cl` it was -25% (inactive); in that of `O=C(Oc1ccc2c(c1)OCO2)c1ccncc1`, 10.6% (inactive); in that of `O=S(=O)(c1ccccc1)N1CCN(Cc2ccccc2C(F)(F)F)CC1`, -2.9% (inactive).
Take `CCOC(=O)CSc1nc(N)c(C#N)c(-c2ccc(OC)cc2)c1C#N`: the cytotoxicity was -6.1% (inactive).
As for `CC(C)C[C@H](N)c1nnc(S(=O)(=O)Cc2cccc(F)c2)o1`, the cytotoxicity is 19% (inactive).
In the case of `CC(C)C[C@H](NC(=O)OC(C)(C)C)c1nnc(SCc2cccc(F)c2)o1` it was -12% (inactive); in that of `Cc1ccc(C(=O)c2coc3ccc(O)c(CN4CCN(C)CC4)c23)cc1`, -5.9% (inactive); in that of `COC(=O)c1[nH]c2c(c1C)C(=O)CC(c1cc(OC)ccc1OC)C2` (centres undefined), 31.5% (inactive).
In the case of `O/N=C(/Cc1ccccn1)c1ccccc1` it was 2% (inactive).
Turning to `COc1cc2c(=O)n(Cc3ccccc3)c(=O)n(CC(=O)NCc3ccco3)c2cc1OC`, the cytotoxicity was 3.1% (inactive).
For `COc1ccc(OC)c(S(=O)(=O)n2nc(-c3ccccc3)cc2N)c1`, the cytotoxicity was -13.7% (inactive).
With `COc1ccccc1OCC(O)Cn1c(Br)nc2c1c(=O)[nH]c(=O)n2C` (centres undefined), the cytotoxicity was 2.9% (inactive).
In the case of `Cc1nc2sc3c(c2c(=O)o1)CCCC3` it was 0% (inactive); in that of `OCCSc1nc(-c2cccnc2)nc2ccccc12`, 5.1% (inactive).
With `COc1ccc(Nc2cc(C)nc(-n3nc(C)cc3C)n2)cc1` the figure was 66.9% (active); with `Cc1cccc(OCCn2c(=O)n(C)c3ccccc32)c1`, -3.7% (inactive); with `COc1ccc(S(=O)(=O)N2CCN(c3cccc(C)c3C)CC2)cc1`, 2% (inactive).
With `O=C(c1ccco1)N1CCN(c2ncnc3c2cnn3-c2ccccc2)CC1` the figure was -6.3% (inactive); with `COc1ccccc1Nc1nc(C2(C)CCC(=O)O2)cs1` (centres undefined), 6.8% (inactive).
With `CCN(CC)S(=O)(=O)c1ccc(NC(=O)COc2c(OC)cccc2OC)cc1`, the cytotoxicity was -2.7% (inactive).
